The supplement of paper PMC6555819

What was measured:
Test in all cases: PBM binding z-score (relative to random genomic background probes); higher = stronger binding; sequences stand for … in GC…GCGATTGACAGCGTAGAATGAAGG
[1] = tested on: RARb homodimer (NR concentration 270 nM)
Procedure, shortened: (§1)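 Probes were double-stranded and carried 34-nt variable regions with direct-repeat seeds, single-nucleotide variants, half-site ablations and random human genomic background sequences, printed on custom Agilent 4×180K protein-binding microarrays. Arrays were incubated 1 h with ligand-free nuclear receptor dimers in PBS pH 7.4, 2% milk, 0.02% Triton X-100, 1 mM DTT, 0.2 mg/mL BSA and 0.4 mg/ml salmon testes DNA. Antibodies against each partner (one per run) detected binding, and scanned fluorescence was regression-normalized. Binding z-scores use the random background probes as reference.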

[2] = tested on: RARg:RXRa (NR concentration 270 nM, RXRa partner concentration 90 nM)
Procedure, shortened: as §1

[3] = tested on: RARg homodimer (NR concentration 270 nM)
Procedure, shortened: as §1

[4] = tested on: RXRa DBDmut IVT, anti-RXR (DBD mutation: RXRa K156A/R161A, NR concentration 90 nM)
Procedure, shortened: as §1

[5] = tested on: RXRa homodimer (NR concentration 180 nM)
Procedure, shortened: as §1

[6] = tested on: THRa:RXRa (NR concentration 90 nM, RXRa partner concentration 90 nM)
Procedure, shortened: as §1

[7] = tested on: THRa homodimer (NR concentration 90 nM)
Procedure, shortened: as §1

[8] = tested on: VDR homodimer (NR concentration 270 nM)
Procedure, shortened: as §1

Sequence	PBM binding z-score [1]	PBM binding z-score [2]	PBM binding z-score [3]	PBM binding z-score [4]	PBM binding z-score [5]	PBM binding z-score [6]	PBM binding z-score [7]	PBM binding z-score [8]
TCGAGTAGTTTACCAATGGGGCATTCAGCTTTCT	0.239	-0.401	-0.51	0.878	-0.356	-0.217	-0.644	-0.305
CGTACAGGGTCAGCTAGGCCAGAGTAGGGACGGC	3.07	4.55	4.77	1.93	4.1	3.05	0.562	1.14
GCTATTAGTTGAAAGGGCAAACGAATGATTCTCG	1.86	1.24	1.06	0.931	1.38	0.777	-0.332	0.589
TCATATAAGTAAAGGTGAAAGTCGAACGATATGA	1.41	1.5	1.25	0.638	2.04	1.18	-0.569	-0.0399
CAAACTAGGTCACAGAGTTCAAAGTCCGTGCGTA	4.74	6.06	6.71	4.25	5.69	4.03	1.96	9.52
ATCTTTAGGTAAAGATAGTTCAGTGAATGCAAAT	0.997	0.713	0.798	0.388	0.298	1.23	0.203	0.742
CTCGAAAGGTCGGGTGAGGTGAGTATACGGATAA	3.12	3.42	3.43	0.73	3.05	5.11	1.91	0.829
